For eleven compounds, inhibition results are on record in ChEMBL document CHEMBL1961873, “Compounds: GSK PKIS; Assays: Nanosyn kinase panel” (2012).

The term inhibition denotes the relative decrease from the control value, in per cent.

The structures appear in SMILES notation.

The target of test [1] is Mitogen-activated protein kinase kinase kinase kinase 4 (Homo sapiens) (UniProt O95819). The settings on record: at 1 µM.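 Further: reported figure is an averaged inhibition value.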
The target of test [2] is Dual specificity mitogen-activated protein kinase kinase 1 (Homo sapiens) (UniProt Q02750). Conditions: at 0.1 µM.
The target is the same in test [3]. Conditions: at 1 µM.
Test [4] addresses Misshapen-like kinase 1 (Homo sapiens) (UniProt Q8N4C8). The settings on record: at 0.1 µM.
Test [5] shares this target. Conditions: at 1 µM.
Test [6] concerns the target T1, Serine/threonine-protein kinase 4 (Homo sapiens) (UniProt Q13043).
T1 sequence (whole entry): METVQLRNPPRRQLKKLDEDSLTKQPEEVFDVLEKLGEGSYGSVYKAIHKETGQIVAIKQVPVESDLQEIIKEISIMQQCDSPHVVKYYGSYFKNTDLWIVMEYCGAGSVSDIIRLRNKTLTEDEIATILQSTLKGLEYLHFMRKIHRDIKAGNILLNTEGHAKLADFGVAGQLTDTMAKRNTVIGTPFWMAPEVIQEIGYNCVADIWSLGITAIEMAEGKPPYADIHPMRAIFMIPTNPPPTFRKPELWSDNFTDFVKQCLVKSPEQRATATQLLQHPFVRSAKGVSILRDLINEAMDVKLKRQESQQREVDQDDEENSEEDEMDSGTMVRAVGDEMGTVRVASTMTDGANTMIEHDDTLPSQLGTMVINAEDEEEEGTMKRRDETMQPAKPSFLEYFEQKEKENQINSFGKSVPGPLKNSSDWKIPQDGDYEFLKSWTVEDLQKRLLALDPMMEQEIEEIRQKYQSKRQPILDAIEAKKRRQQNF
Conditions: at 0.1 µM.

Test [7] deals with T1, Serine/threonine-protein kinase 4 (Homo sapiens). Conditions: at 1 µM.
Test [8] addresses T2, Serine/threonine-protein kinase 3 (Homo sapiens) (UniProt Q13188).
T2 sequence (whole entry): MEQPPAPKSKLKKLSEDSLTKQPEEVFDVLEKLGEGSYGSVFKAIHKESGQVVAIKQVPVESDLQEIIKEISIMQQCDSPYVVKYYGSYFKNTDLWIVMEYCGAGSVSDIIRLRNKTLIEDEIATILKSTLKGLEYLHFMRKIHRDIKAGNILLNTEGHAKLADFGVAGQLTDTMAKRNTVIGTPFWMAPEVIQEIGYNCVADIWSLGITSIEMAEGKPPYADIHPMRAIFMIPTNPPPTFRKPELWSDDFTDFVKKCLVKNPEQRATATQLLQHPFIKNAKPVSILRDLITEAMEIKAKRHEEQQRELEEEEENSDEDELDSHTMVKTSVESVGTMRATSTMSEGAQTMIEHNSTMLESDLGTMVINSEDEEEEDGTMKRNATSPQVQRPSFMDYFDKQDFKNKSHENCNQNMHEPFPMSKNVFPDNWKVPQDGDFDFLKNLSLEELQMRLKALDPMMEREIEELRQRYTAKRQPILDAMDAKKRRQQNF
Conditions: at 0.1 µM.

Test [9] deals with T2, Serine/threonine-protein kinase 3 (Homo sapiens). Conditions: at 1 µM.
The target in test [10] is Serine/threonine-protein kinase 26 (Homo sapiens) (UniProt Q9P289). The settings on record: at 0.1 µM.
The target is the same in test [11]. Conditions: at 1 µM.
Test [12] concerns the target Serine/threonine-protein kinase PAK 1 (Homo sapiens) (UniProt Q13153). The settings on record: at 0.1 µM.
For test [13] the target is unchanged. The settings on record: at 1 µM.
In test [14] the target is Serine/threonine-protein kinase PAK 2 (Homo sapiens) (UniProt Q13177). The settings on record: at 0.1 µM.
Test [15] has the same target. Conditions: at 1 µM.
Test [16] addresses Serine/threonine-protein kinase PAK 3 (Homo sapiens) (UniProt O75914). The settings on record: at 0.1 µM.
For test [17] the target is unchanged. The settings on record: at 1 µM.
For test [18], the target named is Serine/threonine-protein kinase PAK 5 (Homo sapiens) (UniProt Q9P286). Conditions: at 0.1 µM.
Test [19] shares this target. Conditions: at 1 µM.
Test [20] concerns the target Serine/threonine-protein kinase PAK 6 (Homo sapiens) (UniProt Q9NQU5). The settings on record: at 0.1 µM.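 Further: mean PAK6 inhibition reported from the GSK PKIS screen.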

Serine/threonine-protein kinase PAK 1 (Homo sapiens), sequence (Q13153 whole entry): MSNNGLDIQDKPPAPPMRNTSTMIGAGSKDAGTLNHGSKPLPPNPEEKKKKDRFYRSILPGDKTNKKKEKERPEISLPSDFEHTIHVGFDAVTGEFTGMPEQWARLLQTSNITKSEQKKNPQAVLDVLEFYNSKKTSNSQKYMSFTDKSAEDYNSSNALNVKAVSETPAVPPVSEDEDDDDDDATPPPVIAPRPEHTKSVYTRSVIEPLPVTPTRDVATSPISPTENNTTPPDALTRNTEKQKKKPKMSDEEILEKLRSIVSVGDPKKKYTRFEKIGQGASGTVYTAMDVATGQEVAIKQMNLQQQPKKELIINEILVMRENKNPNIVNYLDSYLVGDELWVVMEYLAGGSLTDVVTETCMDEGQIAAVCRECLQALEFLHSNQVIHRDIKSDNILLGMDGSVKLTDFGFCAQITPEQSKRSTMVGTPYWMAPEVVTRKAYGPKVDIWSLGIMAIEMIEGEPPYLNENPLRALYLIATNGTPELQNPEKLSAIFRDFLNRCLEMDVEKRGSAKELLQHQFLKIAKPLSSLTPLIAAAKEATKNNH
Dual specificity mitogen-activated protein kinase kinase 1 (Homo sapiens), sequence (Q02750 whole entry): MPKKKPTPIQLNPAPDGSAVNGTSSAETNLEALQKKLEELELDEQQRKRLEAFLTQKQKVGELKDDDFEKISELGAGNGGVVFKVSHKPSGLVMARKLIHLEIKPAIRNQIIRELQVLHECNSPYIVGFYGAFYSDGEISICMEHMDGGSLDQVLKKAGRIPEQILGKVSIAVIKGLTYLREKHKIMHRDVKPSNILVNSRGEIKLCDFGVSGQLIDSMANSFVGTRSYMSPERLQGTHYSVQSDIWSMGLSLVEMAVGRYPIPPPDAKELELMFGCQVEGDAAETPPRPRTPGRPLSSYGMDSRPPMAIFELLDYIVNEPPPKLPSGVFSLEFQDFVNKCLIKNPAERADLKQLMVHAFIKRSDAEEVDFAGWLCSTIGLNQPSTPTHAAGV
Serine/threonine-protein kinase PAK 6 (Homo sapiens), sequence (Q9NQU5 whole entry, looked up): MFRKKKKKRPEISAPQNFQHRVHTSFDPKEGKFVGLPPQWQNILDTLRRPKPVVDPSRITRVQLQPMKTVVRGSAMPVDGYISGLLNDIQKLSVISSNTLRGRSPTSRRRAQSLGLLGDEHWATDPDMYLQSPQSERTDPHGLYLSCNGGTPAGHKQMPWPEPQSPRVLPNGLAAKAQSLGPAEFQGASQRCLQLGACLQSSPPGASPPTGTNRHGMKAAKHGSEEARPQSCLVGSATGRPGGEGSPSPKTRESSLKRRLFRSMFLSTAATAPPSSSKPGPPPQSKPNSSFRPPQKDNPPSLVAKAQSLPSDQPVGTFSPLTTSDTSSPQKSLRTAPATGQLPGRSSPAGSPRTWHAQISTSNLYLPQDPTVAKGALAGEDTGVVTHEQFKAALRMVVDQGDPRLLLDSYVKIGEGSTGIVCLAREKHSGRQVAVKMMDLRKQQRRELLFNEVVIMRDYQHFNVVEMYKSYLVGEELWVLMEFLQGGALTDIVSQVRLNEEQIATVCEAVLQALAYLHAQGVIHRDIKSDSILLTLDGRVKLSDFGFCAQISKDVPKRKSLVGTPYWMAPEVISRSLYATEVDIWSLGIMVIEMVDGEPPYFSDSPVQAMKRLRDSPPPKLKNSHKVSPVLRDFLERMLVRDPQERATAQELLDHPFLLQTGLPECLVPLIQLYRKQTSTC
Mitogen-activated protein kinase kinase kinase kinase 4 (Homo sapiens), sequence (O95819 2-1239 limits assumed): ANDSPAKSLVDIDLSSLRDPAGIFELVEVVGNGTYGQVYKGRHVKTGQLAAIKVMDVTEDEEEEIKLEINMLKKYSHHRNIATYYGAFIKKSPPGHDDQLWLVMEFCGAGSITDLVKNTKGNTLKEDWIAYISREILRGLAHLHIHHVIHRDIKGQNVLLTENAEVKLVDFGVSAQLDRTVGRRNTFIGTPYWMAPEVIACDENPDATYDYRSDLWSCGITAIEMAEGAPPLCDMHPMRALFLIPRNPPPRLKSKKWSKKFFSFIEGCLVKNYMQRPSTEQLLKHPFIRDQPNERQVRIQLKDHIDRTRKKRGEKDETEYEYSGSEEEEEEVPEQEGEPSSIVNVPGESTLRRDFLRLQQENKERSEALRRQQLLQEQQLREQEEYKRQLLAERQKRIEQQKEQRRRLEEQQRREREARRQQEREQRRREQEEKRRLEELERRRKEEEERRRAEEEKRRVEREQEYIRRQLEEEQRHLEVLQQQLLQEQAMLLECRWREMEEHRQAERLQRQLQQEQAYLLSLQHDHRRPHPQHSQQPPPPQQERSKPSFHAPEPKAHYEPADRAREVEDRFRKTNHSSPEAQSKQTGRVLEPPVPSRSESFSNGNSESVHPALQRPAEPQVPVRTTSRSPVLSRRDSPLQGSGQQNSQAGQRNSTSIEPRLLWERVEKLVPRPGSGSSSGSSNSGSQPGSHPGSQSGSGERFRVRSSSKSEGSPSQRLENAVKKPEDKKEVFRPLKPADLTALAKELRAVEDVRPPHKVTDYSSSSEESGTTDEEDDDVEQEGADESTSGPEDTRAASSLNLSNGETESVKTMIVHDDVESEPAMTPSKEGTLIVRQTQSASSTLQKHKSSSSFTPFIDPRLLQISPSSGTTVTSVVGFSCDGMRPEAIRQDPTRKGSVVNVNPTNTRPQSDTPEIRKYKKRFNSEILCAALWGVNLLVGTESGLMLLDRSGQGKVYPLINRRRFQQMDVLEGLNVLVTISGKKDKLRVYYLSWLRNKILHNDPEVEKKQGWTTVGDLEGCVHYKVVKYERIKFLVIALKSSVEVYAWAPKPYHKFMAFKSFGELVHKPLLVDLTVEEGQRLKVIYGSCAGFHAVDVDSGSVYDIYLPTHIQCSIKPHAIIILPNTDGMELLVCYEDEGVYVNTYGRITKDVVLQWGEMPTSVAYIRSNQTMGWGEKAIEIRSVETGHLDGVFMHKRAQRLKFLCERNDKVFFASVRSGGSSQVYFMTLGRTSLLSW
Misshapen-like kinase 1 (Homo sapiens), sequence (Q8N4C8 whole entry, looked up): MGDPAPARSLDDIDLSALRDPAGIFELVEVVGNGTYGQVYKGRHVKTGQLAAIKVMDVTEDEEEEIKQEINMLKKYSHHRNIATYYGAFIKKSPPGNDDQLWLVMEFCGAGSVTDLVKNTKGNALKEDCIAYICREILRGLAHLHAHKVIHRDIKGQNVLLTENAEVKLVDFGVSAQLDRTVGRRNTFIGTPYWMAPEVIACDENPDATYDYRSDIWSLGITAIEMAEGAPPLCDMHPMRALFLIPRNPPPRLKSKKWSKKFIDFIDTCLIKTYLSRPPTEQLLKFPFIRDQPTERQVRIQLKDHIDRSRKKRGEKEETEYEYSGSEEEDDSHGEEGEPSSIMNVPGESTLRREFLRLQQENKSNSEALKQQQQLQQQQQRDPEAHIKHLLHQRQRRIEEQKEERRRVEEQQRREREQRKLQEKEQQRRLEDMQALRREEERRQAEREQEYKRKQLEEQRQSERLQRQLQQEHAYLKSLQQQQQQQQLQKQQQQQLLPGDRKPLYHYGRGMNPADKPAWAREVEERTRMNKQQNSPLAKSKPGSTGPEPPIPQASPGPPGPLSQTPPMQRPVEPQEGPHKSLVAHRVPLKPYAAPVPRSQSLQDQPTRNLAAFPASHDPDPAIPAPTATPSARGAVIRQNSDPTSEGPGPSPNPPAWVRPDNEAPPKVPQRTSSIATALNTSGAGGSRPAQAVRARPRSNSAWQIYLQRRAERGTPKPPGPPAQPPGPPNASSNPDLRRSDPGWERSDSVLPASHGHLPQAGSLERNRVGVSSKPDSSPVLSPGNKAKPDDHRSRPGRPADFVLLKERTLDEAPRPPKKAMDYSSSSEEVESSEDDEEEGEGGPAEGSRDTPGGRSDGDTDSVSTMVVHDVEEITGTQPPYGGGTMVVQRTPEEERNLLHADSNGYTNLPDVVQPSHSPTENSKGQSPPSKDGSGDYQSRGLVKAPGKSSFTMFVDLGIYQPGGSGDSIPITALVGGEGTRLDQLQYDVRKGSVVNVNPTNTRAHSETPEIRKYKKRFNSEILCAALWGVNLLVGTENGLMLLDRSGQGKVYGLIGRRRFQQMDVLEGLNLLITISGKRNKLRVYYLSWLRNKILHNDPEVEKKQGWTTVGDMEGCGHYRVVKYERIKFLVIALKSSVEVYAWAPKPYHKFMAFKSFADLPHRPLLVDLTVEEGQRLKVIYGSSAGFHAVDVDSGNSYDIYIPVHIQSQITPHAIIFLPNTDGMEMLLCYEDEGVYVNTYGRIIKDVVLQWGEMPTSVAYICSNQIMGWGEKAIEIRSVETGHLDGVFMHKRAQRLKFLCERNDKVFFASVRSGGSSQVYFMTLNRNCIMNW
Serine/threonine-protein kinase PAK 3 (Homo sapiens), sequence (O75914 whole entry, looked up): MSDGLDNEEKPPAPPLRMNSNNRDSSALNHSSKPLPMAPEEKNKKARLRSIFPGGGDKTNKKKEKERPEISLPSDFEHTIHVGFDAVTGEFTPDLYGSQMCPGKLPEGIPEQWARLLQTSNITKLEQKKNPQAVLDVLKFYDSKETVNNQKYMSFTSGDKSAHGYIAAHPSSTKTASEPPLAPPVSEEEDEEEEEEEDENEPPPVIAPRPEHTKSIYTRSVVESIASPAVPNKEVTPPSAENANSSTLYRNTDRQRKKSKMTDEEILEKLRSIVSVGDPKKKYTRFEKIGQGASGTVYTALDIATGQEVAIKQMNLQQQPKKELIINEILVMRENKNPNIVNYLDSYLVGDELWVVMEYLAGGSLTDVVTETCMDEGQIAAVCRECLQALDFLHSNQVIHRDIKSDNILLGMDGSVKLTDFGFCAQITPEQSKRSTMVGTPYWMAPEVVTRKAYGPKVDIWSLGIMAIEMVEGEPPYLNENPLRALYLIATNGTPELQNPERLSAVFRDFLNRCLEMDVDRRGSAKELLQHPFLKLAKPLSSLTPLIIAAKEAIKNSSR

Consider `CS(=O)(=O)CCNCc1coc(-c2ccc3ncnc(Nc4ccc(OCc5ccccc5)cc4)c3c2)c1`, for which the inhibition worked out at 7.26% in test [1]; 2.33% in test [2]; 3.36% in test [3]; 5.08% in test [4]; 4.66% in test [5]; 2.75% in test [6]. Further, the inhibition was 3.41% in test [7]; 4.25% in test [8]; 3.71% in test [9]; -2.22% in [10]; 2.64% in [11]; 2.37% in test [12]. For the same compound, the inhibition is 4.92% in [13]; 0.82% in [14]; 0.14% in [15]; 3.37% in [16]; 3.31% in test [17]; 3.59% in [18]. Besides, the inhibition was 3.38% in test [19] and -4% in [20].
`CC(C)(CO)CNC(=O)c1ccc2c(c1)/C(=N/Nc1ccc(S(N)(=O)=O)cc1)C(=O)N2`: the inhibition in test [1] was 18.8%; in test [2] it was 6.31%; in test [3] it was 43.1%; in [4], 1.9%; in [5], 13.1%; in [6] it was 40.7%. Moreover, the inhibition in test [7] was found to be 80.2%; in test [8], 31.6%; in test [9], 77.1%; in test [10], 0.44%; in test [11], 7.27%; in test [12], 3.17%. The inhibition in [13] is 3.48%; in [14], -1.4%; in test [15], -0.42%; in [16] it was -1.02%; in [17], 0.96%; in test [18], -0.42%. Moreover, the inhibition in test [19] is 0.12%; in test [20] it was 2.03%.
For the compound `CS(=O)(=O)CCNCc1ccc(-c2ccc3ncnc(Nc4ccc(OCc5ccccc5)c(C(F)(F)F)c4)c3c2)o1`, the inhibition is 4.73% in test [1]; 3.83% in test [2]; 3.81% in [3]; 5.41% in test [4]; 5.83% in test [5]; 2.67% in [6]. For the same compound, the inhibition in test [7] was 3.71%; in test [8], 4.04%; in [9], 4.03%; in test [10] it was -1.35%; in test [11], -2.67%; in [12], 4.26%. In addition, the inhibition came out at 8.46% in test [13]; 1.24% in test [14]; 1.28% in test [15]; 4.99% in test [16]; 4.14% in test [17]; 1.91% in test [18]. For the same compound, the inhibition in test [19] is 3.73%; in [20], -5.25%.
On to `COc1cc(Nc2nccc(Nc3ccc4c(C)n[nH]c4c3)n2)cc(OC)c1OC`, for which the inhibition came out at 12.4% in test [1]; 2.25% in test [2]; 4.1% in [3]; 2.58% in test [4]; 11% in [5]; 5.05% in test [6]. Also, the inhibition in test [7] came to 7.86%; in test [8], 5.15%; in test [9], 6.19%; in test [10] it was 1.12%; in [11], 3%; in [12] it was 2.19%. Also, the inhibition in [13] is 7.51%; in test [14] it was 0.97%; in test [15], 3.21%; in test [16], 2.53%; in test [17] it was 5.23%; in test [18], 1.57%. The figures for the inhibition in test [19] and in [20] were 15.3% and -4.29%, respectively.
As to `[O-][S+]1CCN(Cc2ccc(-c3ccc4ncnc(Nc5ccc(OCc6cccc(F)c6)c(Cl)c5)c4c3)o2)CC1`, the inhibition was determined as 9.56% in [1]; 5.35% in test [2]; 4.93% in test [3]; 7.98% in test [4]; 8% in test [5]; 6.28% in test [6]. The inhibition in test [7] was 8.16%; in [8], 8.11%; in test [9], 9.49%; in [10], 0.51%; in test [11] it was 2.07%; in test [12], 8.29%. Besides, the inhibition is 11.2% in test [13]; 2.04% in [14]; 2.89% in test [15]; 6.22% in [16]; 5.6% in test [17]; 3.4% in [18]. The inhibition in test [19] is 2.31%; in [20], -2.88%.
For the compound `CCN1CCC(CC(=O)Nc2n[nH]c3nnc(-c4cccc(F)c4F)cc23)CC1`, the inhibition in [1] is 3.87%; in [2], 2.23%; in [3], 2.45%; in test [4], 3.67%; in test [5] it was 4.07%; in test [6], 2.83%. Moreover, the inhibition came out at 6.13% in [7]; 3.62% in [8]; 5.19% in test [9]; 0.66% in test [10]; 1.9% in test [11]; 3.95% in test [12]. The inhibition in [13] stood at 4.17%; in test [14], 2.09%; in test [15], 0.33%; in test [16], 3.91%; in test [17], 1.02%; in test [18], 2%. Besides, the inhibition turned out to be 0.92% in test [19] and 4.45% in test [20].
With `COC(=O)Nc1nc2ccc(Oc3ccc(NC(=O)Nc4cccc(Cl)c4)cc3)cc2[nH]1`, the inhibition in test [1] was found to be 3.87%; in test [2], 1.15%; in [3] it was 0.9%; in test [4], 2.55%; in [5] it was 4.97%; in test [6], 2.25%. For the same compound, the inhibition was 1.87% in [7]; 3.48% in test [8]; 4.19% in test [9]; -1.11% in test [10]; 1.03% in test [11]; 5.21% in [12]. For the same compound, the inhibition in test [13] is 1.37%; in test [14], -0.81%; in [15] it was 0.02%; in test [16] it was 1.03%; in [17], 2.18%; in test [18], 2.63%. Besides, the inhibition in [19] is 3.67%; in test [20], -3.19%.
In the case of `CCCN(CCS(C)(=O)=O)Cc1ccc(-c2ccc3ncnc(Nc4ccc(OCc5cccc(F)c5)c(Cl)c4)c3c2)o1`, the inhibition in test [1] came to 11.1%; in [2], 1.53%; in test [3] it was 1.76%; in test [4], 2.96%; in [5], 7.61%; in [6], 2.67%. Further, the inhibition in [7] came to 4.13%; in test [8], 0.87%; in test [9], 2.11%; in test [10], 0.58%; in test [11] it was 2.97%; in [12], 5.02%. Moreover, the inhibition came out at 3.91% in test [13]; 0.72% in test [14]; 0.92% in test [15]; 1.58% in test [16]; 2.05% in test [17]; 3.25% in test [18]. Moreover, the inhibition is 9.68% in [19] and -9.75% in test [20].
For `Cc1cccc(Nc2ncc(-c3ccccc3)o2)c1`, the inhibition in test [1] was 14.1%; in test [2], 2.53%; in test [3], 2.53%; in [4], 2.9%; in test [5], 10.2%; in test [6] it was 1.44%. Moreover, the inhibition in test [7] is 4.08%; in test [8], 1.8%; in test [9], 4.97%; in test [10], 0.69%; in [11] it was 1.87%; in test [12] it was -2.05%. For the same compound, the inhibition is 3.35% in test [13]; 0.94% in test [14]; 2.06% in test [15]; 2.83% in test [16]; 5.76% in test [17]; 1.42% in [18]. The inhibition in test [19] was 10.2%; in [20], -4.69%.
`Nc1ncc(-c2cccc(S(N)(=O)=O)c2)c2scc(-c3ccc(F)c(Cl)c3)c12`: the inhibition in test [1] is 92.6%; in test [2], 3.89%; in test [3], 6.87%; in test [4], 70.9%; in test [5] it was 91.6%; in test [6] it was 4.66%. In addition, the inhibition in [7] was 6.44%; in test [8] it was 7.02%; in [9], 6.15%; in test [10], -0.08%; in test [11] it was 2.44%; in [12], 3.95%. Further, the inhibition was found to be 5.65% in [13]; 3.24% in [14]; 1.78% in test [15]; 5.21% in [16]; 3.51% in [17]; 4.11% in test [18]. For the same compound, the inhibition in test [19] is 3.74%; in [20], -2.3%.
Regarding `Nc1nc(-c2ccc(F)cc2)c(-c2ccc3ncccc3n2)s1`, the inhibition in test [1] was determined as 61.8%; in test [2], 6.1%; in test [3], 4.31%; in [4] it was 13.2%; in test [5], 47.9%; in test [6], 6.16%. Besides, the inhibition in test [7] was found to be 6.98%; in test [8], 7.16%; in test [9], 5.82%; in test [10], 0.24%; in test [11], 9.07%; in test [12], 6.29%. Further, the inhibition in test [13] worked out at 6.35%; in test [14] it was 1.67%; in test [15], 2.07%; in test [16], 5.1%; in [17], 5.56%; in test [18] it was 2.84%. Besides, the inhibition was 4.21% in test [19] and 1.6% in test [20].
